Assay outcomes (PubChem BioAssay)
Hits are enriched below; roughly 1.2% of the tested compounds scored in any of these assays.
MmCpn inh: Inhibitors of TCP-1 ring complex (TRiC) of Methanococcus maripaludis (MmCpn): qHTS; purified Mm-Cpn ATPase, ADP Transcreener TR-FRET; Potency, µM (top dose mostly 76.9 µM), for inactives: at the highest dose activity, negative = inhibition, usual class: inhibitors; hit rate 0.031% among 330,000; further: potency means the concentration at half of the fitted maximal effect; on the % scale 0 is the no-effect control and ±100 the full control effect; nearly all actives have a fitted effect of over 80% in size
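Inhibition of chaperonin ATP hydrolysis is measured as reduced ADP production, detected by competitive TR-FRET in which signal falls with ADP. Final enzyme 25 nM and ATP 10 uM, reacted 30 min at 37°C.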
CCT modulator: High-Throughput Screening for Modulators of Cytosolic Chaperonin Activity; hit rate 0.3% among 360,000; purified chaperonin ATPase assay, HTRF ADP detection, 30 min; AID 651819, 2012; activity change, % (test concentration not listed), hits read low; in the data active means activity change below about -30%; further: on the % scale 0 is the no-effect control and ±100 the full control effect
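We incubate TRiC, 40 or 20 nM final, with library compounds at 76 uM and 10 uM ATP for 30 min at 37 °C. ADP formed is detected with Transcreener HTRF reagents after 30 min at room temperature.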
RXFP1 antagonist: qHTS Assay for Antagonists of the Relaxin Receptor RXFP1 | Relaxin receptor 1 (Homo sapiens), Q9HBX9 | HEK293-RXFP1, relaxin-stimulated cAMP HTRF, 30 min; active compounds read low | activity change, negative = inhibition, % at 57.5 µM | hit rate 0.59% among 350,000;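 active means activity change of -60% or lower, but not beyond a set lower limit; inconclusive means change between -60% and -40%, or beyond the set limit; inactive means change above -40%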; further: on the % scale 0 is the no-effect control and ±100 the full control effect
gsp antagonist: qHTS for Antagonists of gsp, the Etiologic Mutation Responsible for Fibrous Dysplasia/McCune-Albright Syndrome: qHTS. gsp-mutant cells, cAMP HTRF, 30 min. Potency, µM (series often up to 76.9 µM), without a hit: at the top dose activity change, negative = inhibition, actives largely listed as inhibitors. hit rate 0.4% among 340,000. AID 624288, 2012; calls by dose curve; cell line not stated here;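 further: intracellular cAMP measured with PDE inhibitor Ro 20-1724 present during compound exposure; potency means the concentration at half of the fitted maximal effect; on the % scale 0 is the no-effect control and ±100 the full control effect; nearly all actives have a fitted effect of over 65% in size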
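HTRF cAMP measurement after 30 min RT detection following 30 min, 37C compound treatment alongside […] (added as 300 uM solution) in G418-selected cells seeded at 2000/well and grown 16–24 h.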
RXFP1 ag: qHTS Assay for Agonists of the Relaxin Receptor RXFP1; HEK293T-RXFP1 cAMP TR-FRET, 30 min; response scale: percent of porcine relaxin response, buffer zero; Potency, µM (titrated, usually from 57.5 µM), for inactives: top-dose activation, hits mostly activators; hit rate 0.3% among 370,000; further: potency means the concentration at half of the fitted maximal effect; on the % scale 0 is the no-effect control and ±100 the full control effect; nearly all actives have a fitted effect of over 60% in size
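HEK293T cells stably expressing RXFP1 were pretreated with the PDE4 inhibitor Ro 20174, exposed to compounds for 30 min at 37C, lysed, and cAMP was read by TR-FRET. Data normalized to buffer (basal) and 29 nM porcine relaxin (100%).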
gsp agonist: qHTS for Agonist of gsp, the Etiologic Mutation Responsible for Fibrous Dysplasia/McCune-Albright Syndrome: qHTS; gsp mutant cells, cAMP HTRF, 30 min; Potency, µM (doses to about 76.9 µM), without a hit: at the top dose activation (cAMP increase), actives largely listed as activators; hit rate 0.13% among 340,000; active means well fitted activation curve with a large enough effect; inconclusive means small, poorly fitted or top-dose-only effect, or another doubt; inactive means no such curve, though single readings can be large or run the other way; cell line not stated here;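 further: phosphodiesterase inhibitor Ro 20-1724 added with compounds to block cAMP breakdown; potency means the concentration at half of the fitted maximal effect; nearly all actives have a fitted effect of over 60% in size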
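Cells stably selected in G418 were plated at 2000/well, grown 16-24 hr, then given compounds in DMSO with the PDE inhibitor […] (300 uM solution added) for 30 min at 37C; cAMP was read by HTRF.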
An asterisk follows results filed as active; ? = inconclusive; / = no result given; [ ] = remark or other dose. Unless noted, the call rests on the fitted dose curve; in most records, active means well fitted curve in the direction sought with a large enough effect; inconclusive means small, poorly fitted or top-dose-only effect, or another doubt; inactive means no such curve, though single readings can be large; an effect the other way counts as inactive or inconclusive.

SMILES	MmCpn inh	CCT modulator	RXFP1 antagonist	gsp antagonist	RXFP1 ag	gsp agonist
O=C(CSc1nc2ccc([N+](=O)[O-])cc2[nH]1)NC1CCCCC1	1%	-2	-3	28µM*	0%	30%
Cc1ccc(-c2nc3ccc(Cl)cc3n2OC(C)C(=O)O)cc1 (stereo not given)	0%	-55*	0	?	4%	-94%
O=C1CC[C@@H](O)CCN1CC[C@H](Sc1ccccc1)c1ccccc1	-1%	1	/	-18%	-1%	/
CC(C)[C@H](NC(=O)OC(C)(C)C)c1nnc(SCC(=O)Nc2ccc(Br)cc2)o1	-2%	-2	7	35µM*	2%	5%
Cc1cc(C)c(S(=O)(=O)N2CCN(S(=O)(=O)N3CCCCCC3)CC2)c(C)c1	4%	0	6	-31%	2%	-4%[15.4 µM]
CC(C)CN(C(=O)CN1C(=O)NC2(CCc3ccccc32)C1=O)C1CCS(=O)(=O)C1 (stereo not given)	-1%	0	-7	17%	0%	10%
COC(=O)N/N=C/c1ccc(OCCSc2ccc(Cl)cc2)c(OC)c1	0%	1	/	-25%	-2%	-20%
Cc1[nH]n(-c2ccc([N+](=O)[O-])cc2)c(=O)c1C=NCCN1CCN(C(=O)C(C)C)CC1	-7%	-4	8	-1%	25µM*	?
CCC(=O)NC(Nc1sc2c(c1C(=O)OC)CCC2)C(Cl)(Cl)Cl (stereo not given)	-2%	-7	/	-36%	-1%	1%
O=C(CCS(=O)(=O)c1ccc2c(c1)NC(=O)CO2)NCc1ccccc1	0%	-64*	9	13%	2%	-16%
Cc1ccc(-n2nc3c(=O)n(CC(=O)NCCC4=CCCCC4)nc(C)c3c2C)cc1	1%	-78*	-102*	-9%	8%	0%
C/C(=C1/SC(=S)N(CCC(=O)O)C1=O)c1ccc(O)cc1	-2%	-38*	2	5%	-1%	-17%
Cc1cccc(NC(=O)c2cccc(NC(=O)Cc3cccs3)c2)c1	1%	1	-107*	-12%	0%	19%
CCCn1c2ccccc2c2cnn(CC(=O)N(CCCOC(C)C)Cc3ccco3)c(=O)c21	/	/	-7	/	0%	/
CC(C)c1ccc(S(=O)(=O)Nc2cc3c(cc2NCc2ccccc2)n(C)c(=O)n3C)cc1	/	/	/	/	3%	/
COC(=O)c1c(NC(NC(C)=O)C(Cl)(Cl)Cl)sc2c1CCCC2 (stereo not given)	0%	1	-74*	-23%	-4%	-9%[15.4 µM]
COc1ccc(Nc2nc3ccccc3nc2NS(=O)(=O)c2ccc(Cl)cc2)cc1OC	/	/	/	/	3%	/
Cc1cc(C(=O)OCc2nnc(-c3ccccc3)o2)c(C)n1-c1ccccc1	0%	-127*	-4	-16%	1%	?
Cc1[nH]c(=S)c(C#N)c(C)c1Cc1ccc(Cl)cc1Cl	-24%	-6	?	-6%	10%	-77%
CN1C(CSCC(F)(F)F)Nc2cc(Cl)c(S(N)(=O)=O)cc2S1(=O)=O (stereo not given)	/	/	-8	/	/	/
CCn1cc2nc(SCC(=O)Nc3ccc(C)cc3C)n(Cc3ccc(C)cc3)c(=O)c2n1	/	/	-9	/	6%	/
O=C(O)c1ccccc1NS(=O)(=O)c1cccc(-n2sc3ccccc3c2=O)c1	0%	0	-115*	?	-1%	0%
Cc1noc2ncnc(N3CCN(c4cccc(Cl)c4)CC3)c12	0%	1	-4	35µM*	0%	10%
